Test [1] addresses Aldehyde dehydrogenase, mitochondrial (Homo sapiens) (UniProt P05091). Put plainly: qHTS for Inhibitors of the Aldehyde Dehydrogenase Family (ALDH2) Confirmatory screens (AID 2061303; active means well fitted inhibition curve with a large enough effect; title and protocol of this record describe different tests; further: nearly all actives have a fitted effect of over 45% in size; further: potency means the concentration at half of the fitted maximal effect; on activity change, negative = inhibition: on the % scale 0 is the no-effect control and ±100 the full control effect). Background: qHTS replaces the single test concentration by a dilution series.
Test [2] can be described thus: qHTS for Inhibitors of the Aldehyde Dehydrogenase Family (ALDH1A2, ALDH1A3, ALDH2, ALDH3A1) (AID 2061307). Further: nearly all actives have a fitted effect of over 50% in size. On Potency: test system not described further here; potency means the concentration at half of the fitted maximal effect. On activity change, negative = inhibition: on the % scale 0 is the no-effect control and ±100 the full control effect.
Test [3] addresses Aldehyde dehydrogenase, mitochondrial (Homo sapiens) (UniProt P05091). Put plainly: qHTS for Inhibitors of the Aldehyde Dehydrogenase Family (ALDH2) Primary screen (AID 2061308). Further: nearly all actives have a fitted effect of over 55% in size. Further: potency means the concentration at half of the fitted maximal effect.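 On activity change, negative = inhibition: plate controls were vehicle for no effect and reference inhibitor for full effect.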
Test [4] deals with Retinaldehyde dehydrogenase 3 (Homo sapiens) (UniProt P47895). Put plainly: qHTS for Inhibitors of the Aldehyde Dehydrogenase Family (ALDH1A3) Confirmatory screens (AID 2061311). Further: nearly all actives have a fitted effect of over 60% in size. On activity change, negative = inhibition: on the % scale 0 is the no-effect control and ±100 the full control effect.
Test [5] deals with Retinal dehydrogenase 2 (Homo sapiens) (UniProt O94788). Put plainly: qHTS for Inhibitors of the Aldehyde Dehydrogenase Family (ALDH1A2) Confirmation screens (AID 2061314). Further: nearly all actives have a fitted effect of over 65% in size. Further: potency means the concentration at half of the fitted maximal effect.
Test [6] addresses Retinaldehyde dehydrogenase 3 (Homo sapiens) (UniProt P47895). Put plainly: qHTS for Inhibitors of the Aldehyde Dehydrogenase Family (ALDH1A3) Primary screen (AID 2061315).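 Further: plate controls were DMSO vehicle for no effect and reference inhibitor for full effect.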
In test [7] the target is Aldehyde dehydrogenase 1A1 (Homo sapiens) (UniProt P00352). Put plainly: qHTS for Inhibitors of the Aldehyde Dehydrogenase Family (ALDH1A1) Confirmatory screens (AID 2061316). Further: nearly all actives have a fitted effect of over 65% in size. Further: potency means the concentration at half of the fitted maximal effect. On activity change, negative = inhibition: on the % scale 0 is the no-effect control and ±100 the full control effect.

Records with an inconclusive call do not appear. A number with no mark means an inactive call. Active and inactive are the calls of the source. Unless noted, the call rests on the fitted dose curve; in most records, active means well fitted curve in the direction sought with a large enough effect; inconclusive means small, poorly fitted or top-dose-only effect, or another doubt; inactive means no such curve, though single readings can be large; an effect the other way counts as inactive or inconclusive.

For the compound `COC(=O)c1ccc2c(c1)S(=O)(=O)N=C2Sc1cc(C)ccc1C`, the Potency result in test [1], in test [2], in test [3], in test [4], in test [6] and in test [7] was “inactive” each time. The Potency in test [5] is 14.2 µM (active).

Regarding `C[C@@](Cc1ccccc1)(C(=O)O)N1C(=O)c2ccc(C(=O)O)cc2C1=O`, the Potency result in test [1], in test [2], in test [3], in test [4], in test [5] and in test [6] was “inactive” in each case. Moreover, the Potency result in test [7] is “inactive”.

In the case of `O=C(NC1CCCc2c1cnn2-c1ccc(F)cc1F)c1ccccn1` (stereo not given), the Potency entry in test [1], in test [2], in test [3], in test [4], in test [5] and in test [6] was “inactive” each time. Further, in test [7], the Potency result is “inactive”.

For `COc1ccc(C[C@@H](NS(=O)(=O)c2ccc(C(=O)O)cc2)C(=O)O)cc1`, the Potency result in test [1], in test [2], in test [3], in test [4], in test [5] and in test [6] was “inactive” throughout. Moreover, in test [7], the Potency result is “inactive”.

For the compound `CCCCNc1ccc(C(=O)OCCN(CC)CC)cc1`, the Potency result in test [1], in test [2], in test [3], in test [4], in test [5] and in test [6] was “inactive” throughout. Moreover, the Potency entry in test [7] is “inactive”.

Regarding `O=C(O)c1ccc(S(=O)(=O)N[C@H](Cc2ccc(C(F)(F)F)cc2)C(=O)O)cc1`, the Potency entry in test [1], in test [2], in test [3], in test [4], in test [5] and in test [6] was “inactive” in each case. Further, the Potency entry in test [7] was “inactive”.

In the case of `CC(=O)N(C(C)=O)n1c(C)nc2sc3c(c2c1=O)CCNC3`, the Potency result in test [1], in test [2], in test [3], in test [4], in test [5] and in test [6] was “inactive” each time. Also, the Potency result in test [7] is “inactive”.

As for `CC(C)c1ccccc1-c1ncc(F)c(NC(C)(C)c2ccc(-c3cccnc3)cc2)n1`, the Potency entry in test [1], in test [2], in test [3], in test [4], in test [5] and in test [6] was “inactive” throughout. The Potency result in test [7] is “inactive”.

For the compound `N#Cc1ccccc1OC1=NS(=O)(=O)c2ccccc21`, the Potency result in test [1], in test [2], in test [3], in test [4], in test [5] and in test [6] was “inactive” throughout. Further, in test [7], the Potency result was “inactive”.

On to `O=C1[C@@H]2[C@H]3CC[C@H](C3)[C@@H]2C(=O)N1CCCCN1CCN(c2ncccn2)CC1`, for which the Potency entry in test [1], in test [2], in test [3], in test [5] and in test [6] was “inactive” in each case. The activity change, negative = inhibition in test [4] was -14.2% [at 0.022 µM]. Further, the Potency in test [7] is 2.52 µM (active).

Regarding `COc1ccc(C2=Nn3c(nnc3-c3cccc(OC)c3)SC2)cc1`, the Potency entry in test [1], in test [3], in test [4], in test [5], in test [6] and in test [7] was “inactive” each time. Further, the Potency in test [2] was 12.7 µM (active).

Consider `COc1cccc(C2c3c(ncn(CCCN4CCOCC4)c3=N)Oc3ccc4ccccc4c32)c1` (stereo not given), for which the Potency result in test [1], in test [2], in test [3], in test [4], in test [5] and in test [6] was “inactive” each time. In addition, the Potency entry in test [7] is “inactive”.

`S=C(NCCCc1cnc[nH]1)NCCCN(Cc1ccc(Cl)c(Cl)c1)c1ccccn1`: the Potency result in test [1], in test [2], in test [3], in test [4], in test [5] and in test [6] was “inactive” in each case. Further, the Potency result in test [7] is “inactive”.

Regarding `CCc1nn2c(=O)cc(-c3ccncc3)nc2s1`, the Potency result in test [1], in test [2], in test [3], in test [4], in test [6] and in test [7] was “inactive” in each case. Moreover, the Potency in test [5] is 25.2 µM (active).

For the compound `O=C(C1CCN(c2nc(-c3ccc(Br)cc3)cs2)CC1)N1CCOCC1`, the Potency result in test [1], in test [3], in test [4], in test [5], in test [6] and in test [7] was “inactive” in each case. Further, in test [2], the Potency is 11.3 µM (active).

As to `Cc1noc(C)c1-c1csc(N2CCC(C(N)=O)CC2)n1`, the Potency result in test [1], in test [2], in test [3], in test [4], in test [5] and in test [6] was “inactive” each time. Moreover, the Potency entry in test [7] is “inactive”.

For `N[C@@H](CCC(=O)O)C(=O)Nc1ccc(Cl)cc1C(=O)c1ccc[nH]1`, the Potency result in test [1], in test [2], in test [3], in test [4], in test [5] and in test [6] was “inactive” throughout. The Potency entry in test [7] is “inactive”.

`Cc1cc(NC(=O)c2ccc([S+](=O)([O-])NCc3ccc(Cl)c(Cl)c3)cc2)no1`: the Potency entry in test [1], in test [2], in test [3], in test [4], in test [5] and in test [6] was “inactive” each time. Besides, in test [7], the Potency result is “inactive”.

As for `CC(C)(C)OC(=O)N1CCN(c2ccc(NCc3cnc(-c4ccc(C#N)cc4)o3)cc2)CC1`, the Potency in test [1] was 0.4 µM (active); in test [2], 0.252 µM (active); in test [3] it was 0.316 µM (active). Also, the Potency result in test [4], in test [5], in test [6] and in test [7] was “inactive” in each case.

`CC(C)(C)c1ccc(SC2=NS(=O)(=O)c3ccccc32)cc1`: the Potency result in test [1], in test [2], in test [3], in test [4], in test [6] and in test [7] was “inactive” each time. The Potency in test [5] was 12.7 µM (active).

Consider `COc1ccc(-c2csc(N3CCC(C(N)=O)CC3)n2)cc1`, for which the Potency entry in test [1], in test [2], in test [3], in test [4], in test [5] and in test [6] was “inactive” each time. Also, in test [7], the Potency entry was “inactive”.

For `COc1ccc(C2=Nn3c(nnc3-c3cc(OC)cc(OC)c3)SC2)cc1`, the Potency result in test [1], in test [2], in test [3], in test [4], in test [5] and in test [6] was “inactive” in each case. For the same compound, the Potency result in test [7] is “inactive”.

`O=C(O)c1ccc(S(=O)(=O)N[C@H](Cc2ccccc2)C(=O)O)cc1`: the Potency entry in test [1], in test [2], in test [3], in test [4], in test [5] and in test [6] was “inactive” in each case. Further, the Potency result in test [7] is “inactive”.

As to `C=CCNc1oc(-c2cccs2)nc1C#N`, the Potency result in test [1], in test [2], in test [3], in test [4], in test [5] and in test [6] was “inactive” each time. Besides, the Potency result in test [7] is “inactive”.

On to `COc1ccc(C[C@H](N)C(=O)N[C@H]2[C@@H](O)[C@H](n3cnc4c(N(C)C)ncnc43)O[C@@H]2CO)cc1`, for which the Potency result in test [1], in test [2], in test [3], in test [4], in test [5] and in test [6] was “inactive” in each case. The Potency entry in test [7] was “inactive”.

These data come from PubChem BioAssay (NCATS).
